# According to ChEMBL document CHEMBL3988442, “University of Dundee, Small-Polar-MMV Screening Library” (2021):
# In all, about 69,000 compounds went through this assay and about 1,000 (1.4%) showed an effect of 50% or more. The entries come from a sample that favours strong results as a whole.
# System: Leishmania donovani
# Assay: Leishmania intramacrophage assay
# Type: functional, organism-based
# Set-up: scale not given: in the data most compounds retested in dose-response had high values
smiles,measurement,setting,value
Cc1cnc(C(=O)N2Cc3ncn(C)c3C(COCC(C)C)C2)cn1.O=C(O)C(F)(F)F (configuration not stated),Percent Effect,"30.3 µM, […]",30.84%
CN(CCc1noc(C2CC2)n1)C(=O)C1(N2CCCC2)CCCC1,Percent Effect,"30.3 µM, […]",28.86%
Cc1cc(NC(=O)NCCc2cccs2)n(C)n1,Percent Effect,"30 µM, 30.03 µM",-9.195%
O=C(CN1CCCS1(=O)=O)NCCOc1ccc2c(c1)CCC2,Percent Effect,"30 µM, 30.03 µM",22.18%
CCc1nc(C2CCCN2c2ncc(C(N)=O)cc2Cl)no1 (configuration not stated),Percent Effect,"30.3 µM, […]",-6.943%
Cc1cccnc1NCCNC(=O)c1cnc(-c2ccccn2)nc1O,Percent Effect,"30.3 µM, […]",81.9%
Cc1cccnc1NCCNC(=O)c1cnc(-c2cccs2)nc1O,Percent Effect,"30.3 µM, […]",22.97%
Cc1nc(-c2ncc(C(=O)NCCNc3ncccc3C)c(O)n2)cs1,Percent Effect,"30.3 µM, […]",28.4%
O=C(c1occc1CN1C(=O)Cc2ccccc21)N1CCCCCC1,Percent Effect,"30.3 µM, […]",31.83%
Cc1cc(NC(=O)c2ccccc2Br)n(C)n1,Percent Effect,"30.3 µM, […]",-1.29%
CC(C1CCN(Cc2cccc(OC(F)F)c2)CC1)N1CCOCC1 (configuration not stated),Percent Effect,"30.3 µM, […]",37.87%
CC(C)Oc1cccc(CN2CCC(c3n[nH]c4ncccc34)CC2)c1,Percent Effect,"30.3 µM, […]",-3.157%
CC(C)Oc1cccc(CN2CCC(C(C)N3CCOCC3)CC2)c1 (configuration not stated),Percent Effect,"30.3 µM, […]",60.52%
CC(C1CCN(Cc2ccccc2OC(F)F)CC1)N1CCOCC1 (configuration not stated),Percent Effect,"30.3 µM, […]",38.92%
CC(C1CCN(Cc2ccc(N(C)C)nc2)CC1)N1CCOCC1 (configuration not stated),Percent Effect,"30.3 µM, […]",35.27%
CC(C1CCN(Cc2ccc(OC(F)F)cc2)CC1)N1CCOCC1 (configuration not stated),Percent Effect,"30.3 µM, […]",57.26%
CN1CCN(C(=O)c2n[nH]c3c2CN(C2CCOC2)CC3)CC1 (configuration not stated),Percent Effect,"30.3 µM, […]",7.447%
CCc1c(C)sc2c1c(N)nc(=O)n2CCN1CCCCC1,Percent Effect,"30.3 µM, […]",45.7%
OC(CN1CCC(c2ccn[nH]2)CC1)c1ccccc1F (configuration not stated),Percent Effect,30 µM,30.71%
COC[C@@]12CCC[C@@H]1CN(C(=O)COC1CCCC1)C2,Percent Effect,"30.3 µM, […]",36.81%
CCOC1COC2(CCN(Cc3cccc(F)c3)CC2)C1.O=C(O)C(F)(F)F (configuration not stated),Percent Effect,"30 µM, 30.03 µM",37.88%
CN(C)C(=O)CO[C@H]1CO[C@@]2(CCN(Cc3ccsc3)C2)C1.O=C(O)C(F)(F)F,Percent Effect,"30.3 µM, […]",39.07%
COc1ccccc1CN1CC[C@]2(C[C@@H](OCC(=O)N(C)C)CO2)C1.O=C(O)C(F)(F)F,Percent Effect,"30.3 µM, […]",48.44%
CN(C)C(=O)CO[C@H]1CO[C@@]2(CCN(Cc3ccoc3)C2)C1,Percent Effect,"30.3 µM, […]",51.04%
CN(C)C(=O)COC1COC2(CCN(c3cccc(F)c3)CC2)C1.O=C(O)C(F)(F)F (configuration not stated),Percent Effect,"30.3 µM, […]",52.62%
Cc1ccc(N2CCC3(CC2)CC(OCC(=O)N(C)C)CO3)nn1 (configuration not stated),Percent Effect,"30 µM, 30.03 µM",10.68%
CN(C)C(=O)COC1COC2(CCN(c3ncccn3)CC2)C1 (configuration not stated),Percent Effect,"30.3 µM, […]",64.89%
COc1ccc(OCC(=O)NS(=O)(=O)c2ccc(Br)s2)cc1,Percent Effect,30 µM,-22.07%
Cc1occc1C(=O)N1CCCn2cnc(CN3CCCC3=O)c2C1,Percent Effect,"30.3 µM, […]",1.546%
CCOc1ccc(NC(C)=O)cc1S(=O)(=O)Nc1ccon1,Percent Effect,"30.3 µM, […]",32.01%
CC(C)C(=O)Nc1ncn(Cc2cccc(Br)c2)n1,Percent Effect,"30.3 µM, […]",26.25%
O=C(c1ccoc1)N1CC[C@@H]2O[C@@H](COCC3CCOCC3)CC[C@@H]21,Percent Effect,"30.3 µM, […]",5.212%
Cn1nc(C2CC2)cc1C(=O)N1CCC(c2nnsc2S(C)(=O)=O)CC1,Percent Effect,"30.3 µM, […]",16.49%
Cn1ncc(Cl)c1C(=O)N1CCC(c2nnsc2S(C)(=O)=O)CC1,Percent Effect,"30.3 µM, […]",50.11%
Cn1nccc1C(=O)N1CCC(c2nnsc2S(C)(=O)=O)CC1,Percent Effect,"30.3 µM, […]",17.02%
N#Cc1ccc(C(=O)N2CC[C@H]3[C@H]2CCN3CC2CCOCC2)cc1.O=C(O)C(F)(F)F,Percent Effect,"30.3 µM, […]",9.058%
Cc1nc(CNc2ccccc2CCC(F)(F)F)cs1,Percent Effect,"30.3 µM, […]",6.456%
Cc1cnc(NC(=O)c2csc(NCC(C)C)n2)s1,Percent Effect,"30.3 µM, […]",62.13%
Cc1cnc(NC(=O)c2csc(NC3CCCC3)n2)s1,Percent Effect,"30.3 µM, […]",92.33%
O=C(Nc1ccccn1)c1csc(NC2CCCC2)n1,Percent Effect,"30.3 µM, […]",-23.02%
Cc1cccc(NC(=O)c2csc(NCC(C)C)n2)n1,Percent Effect,"30.3 µM, […]",-8.581%
O=C(Nc1nccs1)c1csc(NC2CCCC2)n1,Percent Effect,"30.3 µM, […]",48.24%
CC(=O)NCC1CCC2(CCN(c3nccc(C4CCCC4)n3)CC2)O1 (configuration not stated),Percent Effect,"30.3 µM, […]",3.551%
Cn1cc(N2CC3(COCCN(Cc4ccccn4)C3)OCC2=O)cn1.O=C(O)C(F)(F)F (configuration not stated),Percent Effect,"30.3 µM, […]",33.72%
COc1cccc(C(=O)NCC2CCN(C(=O)c3ccoc3)CC2)c1,Percent Effect,"30.3 µM, […]",42%
CCn1cc(CN2C[C@H]3CC[C@@H]2CN(C(=O)c2ccncc2)C3)cn1,Percent Effect,"30.3 µM, […]",-21.9%
CCC(C)c1csc(NC(=O)c2sc(-c3nnc[nH]3)nc2C)n1 (configuration not stated),Percent Effect,"30.3 µM, […]",32.74%
CCC(C)c1csc(NC(=O)Cc2csc(-c3nnc[nH]3)n2)n1 (configuration not stated),Percent Effect,"30.3 µM, […]",56.95%
CC(C)c1nnc(NC(=O)Cc2csc(-c3nnc[nH]3)n2)s1,Percent Effect,"30.3 µM, […]",6.395%
Cc1cccc2[nH]c(-c3cn(C4CCNCC4)nn3)nc12,Percent Effect,"30.3 µM, […]",8.553%
CSc1ccccc1-n1ccnc1-c1cn(C2CCNCC2)nn1,Percent Effect,"30.3 µM, […]",-6.736%
Cc1c(C)c(C)c2[nH]c(-c3cn(C4CCNCC4)nn3)nc2c1C,Percent Effect,"30.3 µM, […]",88.31%
Cc1ccc2[nH]c(-c3cn(C4CCNCC4)nn3)nc2c1C,Percent Effect,"30.3 µM, […]",79.71%
Cc1cc2nc(-c3cn(C4CCNCC4)nn3)[nH]c2cc1C,Percent Effect,"30.3 µM, […]",79.71%
Clc1ccccc1CCn1ccnc1-c1cn(C2CCNCC2)nn1,Percent Effect,"30.3 µM, […]",-11.26%
Cc1ccc(-n2ccnc2-c2cn(C3CCNCC3)nn2)c(Cl)c1,Percent Effect,"30.3 µM, […]",17.13%
OCCc1ccccc1-n1ccnc1-c1cn(C2CCNCC2)nn1,Percent Effect,"30.3 µM, […]",-17.07%
COc1cccc(CCn2ccnc2-c2cn(C3CCNCC3)nn2)c1,Percent Effect,"30.3 µM, […]",-3.244%
CCCc1noc(CN2CCOCC2C)n1 (configuration not stated),Percent Effect,"30.3 µM, […]",-25.75%
COCc1noc(Cn2ncn3cccc3c2=O)n1,Percent Effect,"30.3 µM, […]",-34.29%
Cc1nccc(N[C@H]2CN(C(=O)CN3CCOCC3)C[C@@H]2C(C)C)n1,Percent Effect,"30.3 µM, […]",9.574%
CC(C)n1cnc2c1C(C(=O)N1CCOCC1)N(CC1CC1)CC2.O=C(O)C(F)(F)F (configuration not stated),Percent Effect,"30.3 µM, […]",17.66%
O=C(NCc1ccccn1)Nc1ccc2[nH]nnc2c1,Percent Effect,"30.3 µM, […]",23.78%
Cn1ccc(CN2CCCC23CCN(Cc2ccccc2F)CC3)n1.O=C(O)C(F)(F)F.O=C(O)C(F)(F)F,Percent Effect,"30.3 µM, […]",36.62%
O=C(O)[C@@H]1CN(Cc2ccc3nsnc3c2)C[C@H]1c1cccnc1,Percent Effect,"30.3 µM, […]",23.58%
Cc1ccccc1-c1noc(CN2CCn3c(nnc3C3CC3)C2)n1,Percent Effect,"30 µM, 30.03 µM",9.47%
COc1cccc(CN2CC(O)CN(C(=O)C3CCC3)CC2=O)c1OC (configuration not stated),Percent Effect,"30.3 µM, […]",10.32%
COc1c(C2CCCN2C(=O)c2ccoc2C)c(C)nn1C (configuration not stated),Percent Effect,"30.3 µM, […]",0.8433%
CCn1nc(C)cc1C(=O)NCc1cc(N(C)C)nc2ccccc12,Percent Effect,"30.3 µM, […]",34.59%
Cc1nn(C)cc1C(=O)NCc1cc(N(C)C)nc2ccccc12,Percent Effect,"30.3 µM, […]",27.45%
Cc1nn(C)c(C)c1C(=O)NCc1cc(N(C)C)nc2ccccc12,Percent Effect,"30.3 µM, […]",50.16%
CCOC(=O)C1(Cc2ccc(Cl)cc2)CCN(Cc2ncc[nH]2)CC1,Percent Effect,"30.3 µM, […]",14.14%
CNc1ncc(CN(C)C(=O)c2ccccc2C2CCNC2)cn1 (configuration not stated),Percent Effect,"30.3 µM, […]",-3.65%
Cc1ncsc1C(=O)NCc1ccnc(OCC(F)(F)F)c1,Percent Effect,30 µM,34.79%
Cc1n[nH]cc1CNCc1ccnc(OCC(F)(F)F)c1.Cl,Percent Effect,"30.3 µM, […]",28.01%
CC(O)CNC(=O)NCc1cccnc1OC1CCCC1 (configuration not stated),Percent Effect,"30 µM, 30.03 µM",16.57%
CN(C)c1ncccc1CNc1snc(Cl)c1C#N,Percent Effect,"30.3 µM, […]",-27.87%
N#Cc1c(Cl)nsc1NCc1cccnc1OCC(F)(F)F,Percent Effect,"30.3 µM, […]",71.75%
N#Cc1c(Cl)nsc1NCc1ccc(N2CCC(CO)CC2)cc1,Percent Effect,"30.3 µM, […]",13.7%
COc1ncccc1CNc1snc(Cl)c1C#N,Percent Effect,"30.3 µM, […]",30.49%
N#Cc1c(Cl)nsc1NCc1ccc(N2CCSCC2)cc1,Percent Effect,"30.3 µM, […]",88.25%
N#Cc1c(Cl)nsc1NCc1ccc(N2CCCC(C(N)=O)C2)cc1 (configuration not stated),Percent Effect,"30.3 µM, […]",27.85%
N#Cc1c(Cl)nsc1NCc1cccnc1OC1CCCC1,Percent Effect,"30.3 µM, […]",98.68%
N#Cc1c(Cl)nsc1NCc1ccnc(OCC(F)(F)F)c1,Percent Effect,"30.3 µM, […]",96.62%
O=S(=O)(NCc1cccnc1OC1CCCC1)N1CCCCC1,Percent Effect,"30.3 µM, […]",-4.69%
COc1ncc(-c2ccc(NC(C)=O)cc2)c(OC)n1,Percent Effect,"30.3 µM, […]",5.344%
CCOCC1CN(C(=O)C2CCOCC2)Cc2cnn(C)c21 (configuration not stated),Percent Effect,"30.3 µM, […]",-4.533%
COCCN1C[C@@H]2[C@@H](OC)CCN(Cc3cccs3)[C@@H]2C1.O=C(O)C(F)(F)F.O=C(O)C(F)(F)F,Percent Effect,"30.3 µM, […]",25.04%
NC(=O)Cn1cc(NC(=O)N2CCSCC2)cn1,Percent Effect,30 µM,-2.179%
CCOc1ccc2nc(NC(=O)c3c(C(=O)O)cnn3C)sc2c1,Percent Effect,"30.3 µM, […]",4.578%
Cc1c(Cl)ccc2ccc(NC(CO)CO)nc12,Percent Effect,"30.3 µM, […]",6.475%
CC(NC(=O)Cn1cc(C(N)=O)c(-c2ccccc2)n1)C1CC1 (configuration not stated),Percent Effect,"30.3 µM, […]",12.7%
CC(C)(N)C(=O)N1CCCC(C(=O)c2ccc(C(C)(C)C)cc2)C1 (configuration not stated),Percent Effect,"30.3 µM, […]",91.24%
CC(=O)NCC(=O)N1CCCC(C(=O)c2ccc(C(C)(C)C)cc2)C1 (configuration not stated),Percent Effect,"30.3 µM, […]",16.87%
CC(C)(C)c1ccc(C(=O)C2CCCN(C(=O)CNS(C)(=O)=O)C2)cc1 (configuration not stated),Percent Effect,"30.3 µM, […]",1.067%
Cc1cc(COC(=O)[C@@H]2Cc3ccccc3CN2S(C)(=O)=O)no1,Percent Effect,"30.3 µM, […]",12.34%
Cc1nccc(NCc2cncc3c2CCN(CC2CC2)C3)n1.Cl.Cl,Percent Effect,"30.3 µM, […]",25.61%
Cc1nccc(NCc2cncc3c2CCN(CCN(C)C)C3)n1,Percent Effect,"30.3 µM, […]",29.74%
Cc1nccc(NCc2cncc3c2CCN(CC2CCOC2)C3)n1.Cl.Cl (configuration not stated),Percent Effect,"30.3 µM, […]",55.7%
Cc1nc(NC2(CN3CCCCC3)CCCCC2)c2cnn(C)c2n1,Percent Effect,"30.3 µM, […]",21.44%
CCOC(=O)CC1(Nc2nc(C)nc3c2cnn3C)CCCCC1,Percent Effect,"30.3 µM, […]",50.84%
COCC1(Nc2nc(C)nc3c2cnn3C)CCCC1,Percent Effect,"30.3 µM, […]",32.37%
